In the supplement of paper PMC11732987, “Enantioselective OTUD7B fragment discovery through chemoproteomics screening and high-throughput optimisation” (Communications Chemistry, 2025):

How the values were obtained:
Assay in all cases: log2 ratio of Biotin-Ahx-Ub-VS probe labelling (fragment/DMSO); higher = less target engagement (more negative = stronger competition), active = hit call of the paper (q ≤ 0.05, log2 ratio ≤ -1)
Settings in all cases: compound concentration: 200 uM; treatment time: 3 h
[1] = target: T1, ALG13 (UniProt Q9NP73)
T1 sequence (whole entry): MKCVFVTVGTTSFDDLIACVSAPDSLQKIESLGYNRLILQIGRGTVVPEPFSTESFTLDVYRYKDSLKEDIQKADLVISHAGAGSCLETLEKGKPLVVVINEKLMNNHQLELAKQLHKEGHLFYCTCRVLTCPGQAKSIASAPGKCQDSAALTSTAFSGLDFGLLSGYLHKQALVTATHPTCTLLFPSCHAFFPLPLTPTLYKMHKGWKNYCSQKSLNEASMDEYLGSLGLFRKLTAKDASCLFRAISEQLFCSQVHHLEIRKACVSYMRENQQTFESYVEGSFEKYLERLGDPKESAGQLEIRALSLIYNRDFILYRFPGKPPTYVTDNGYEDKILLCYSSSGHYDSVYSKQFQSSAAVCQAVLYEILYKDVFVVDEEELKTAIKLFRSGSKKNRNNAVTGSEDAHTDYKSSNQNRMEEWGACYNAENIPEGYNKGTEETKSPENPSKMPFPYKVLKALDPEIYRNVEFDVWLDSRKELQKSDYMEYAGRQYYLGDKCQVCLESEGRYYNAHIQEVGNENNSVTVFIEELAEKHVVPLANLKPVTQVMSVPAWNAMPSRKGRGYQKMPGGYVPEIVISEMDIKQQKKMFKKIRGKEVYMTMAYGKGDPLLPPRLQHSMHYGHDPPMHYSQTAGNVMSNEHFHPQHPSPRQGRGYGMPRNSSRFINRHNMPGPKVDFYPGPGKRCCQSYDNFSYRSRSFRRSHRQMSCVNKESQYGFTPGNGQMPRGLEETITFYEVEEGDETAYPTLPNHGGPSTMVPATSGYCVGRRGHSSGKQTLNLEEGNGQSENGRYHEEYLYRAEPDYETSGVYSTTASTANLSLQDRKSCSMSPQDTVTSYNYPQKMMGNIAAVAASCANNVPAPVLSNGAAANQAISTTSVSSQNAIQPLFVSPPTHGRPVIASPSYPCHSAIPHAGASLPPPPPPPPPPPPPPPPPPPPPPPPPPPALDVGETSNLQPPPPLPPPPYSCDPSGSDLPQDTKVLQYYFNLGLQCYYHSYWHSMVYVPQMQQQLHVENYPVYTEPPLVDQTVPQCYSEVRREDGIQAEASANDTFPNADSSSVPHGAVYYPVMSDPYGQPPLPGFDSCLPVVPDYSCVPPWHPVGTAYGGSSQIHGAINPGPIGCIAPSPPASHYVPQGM
How it was run: (§1)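 HEK293T lysate (495 µg per sample, in Tris/CHAPS/IGEPAL buffer with protease inhibitors) was exposed in triplicate for 3 h to fragment at 200 µM or to vehicle, then to Biotin-Ahx-Ub-VS at 0.5 µM final for 1 h. Labelled DUBs were enriched on NeutrAvidin, digested with LysC and trypsin, and analysed by diaPASEF LC-MS/MS. Spectronaut label-free quantities were normalised to the global median, and values are average log2 ratios of fragment over vehicle from an unpaired t-test. Only proteins with ≥2 unique peptides were used.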

[2] = target: ATXN3 (UniProt P54252)
How it was run: as §1

[3] = target: T2, BAP1 (UniProt Q92560)
T2 sequence (whole entry): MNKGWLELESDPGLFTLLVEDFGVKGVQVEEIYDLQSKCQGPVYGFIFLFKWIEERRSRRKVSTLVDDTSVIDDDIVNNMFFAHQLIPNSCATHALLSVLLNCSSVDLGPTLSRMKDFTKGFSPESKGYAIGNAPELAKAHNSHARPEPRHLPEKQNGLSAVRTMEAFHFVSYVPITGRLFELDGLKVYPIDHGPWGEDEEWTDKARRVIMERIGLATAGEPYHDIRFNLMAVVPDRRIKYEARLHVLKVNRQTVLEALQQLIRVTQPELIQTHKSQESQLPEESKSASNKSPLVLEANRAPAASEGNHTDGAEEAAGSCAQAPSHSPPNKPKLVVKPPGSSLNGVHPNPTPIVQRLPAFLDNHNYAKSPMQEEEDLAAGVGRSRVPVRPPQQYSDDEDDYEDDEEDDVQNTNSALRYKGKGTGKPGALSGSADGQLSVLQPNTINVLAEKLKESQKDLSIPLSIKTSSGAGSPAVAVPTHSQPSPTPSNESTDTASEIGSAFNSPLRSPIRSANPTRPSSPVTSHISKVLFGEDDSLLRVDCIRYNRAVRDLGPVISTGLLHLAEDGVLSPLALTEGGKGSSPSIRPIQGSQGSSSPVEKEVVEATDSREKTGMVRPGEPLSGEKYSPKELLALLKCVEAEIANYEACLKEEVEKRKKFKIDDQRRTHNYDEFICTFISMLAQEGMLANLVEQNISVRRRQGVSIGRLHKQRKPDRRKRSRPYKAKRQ
How it was run: as §1

[4] = target: EIF3F (UniProt O00303)
How it was run: as §1

[5] = target: EIF3H (UniProt O15372)
How it was run: as §1

[6] = target: T3, FAM105A (UniProt Q9NUU6)
T3 sequence (whole entry): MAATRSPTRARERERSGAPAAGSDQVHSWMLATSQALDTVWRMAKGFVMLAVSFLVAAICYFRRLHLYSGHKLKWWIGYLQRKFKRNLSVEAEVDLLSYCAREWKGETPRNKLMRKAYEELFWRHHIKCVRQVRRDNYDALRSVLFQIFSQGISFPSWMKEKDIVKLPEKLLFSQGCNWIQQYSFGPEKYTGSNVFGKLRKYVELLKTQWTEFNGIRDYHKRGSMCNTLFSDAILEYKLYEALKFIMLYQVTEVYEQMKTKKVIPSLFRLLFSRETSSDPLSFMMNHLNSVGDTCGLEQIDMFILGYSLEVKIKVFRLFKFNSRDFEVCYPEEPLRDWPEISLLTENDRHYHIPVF
How it was run: as §1

[7] = target: OTUB1 (UniProt Q96FW1)
How it was run: as §1

[8] = target: T4, OTUD4 (UniProt Q01804)
T4 sequence (whole entry): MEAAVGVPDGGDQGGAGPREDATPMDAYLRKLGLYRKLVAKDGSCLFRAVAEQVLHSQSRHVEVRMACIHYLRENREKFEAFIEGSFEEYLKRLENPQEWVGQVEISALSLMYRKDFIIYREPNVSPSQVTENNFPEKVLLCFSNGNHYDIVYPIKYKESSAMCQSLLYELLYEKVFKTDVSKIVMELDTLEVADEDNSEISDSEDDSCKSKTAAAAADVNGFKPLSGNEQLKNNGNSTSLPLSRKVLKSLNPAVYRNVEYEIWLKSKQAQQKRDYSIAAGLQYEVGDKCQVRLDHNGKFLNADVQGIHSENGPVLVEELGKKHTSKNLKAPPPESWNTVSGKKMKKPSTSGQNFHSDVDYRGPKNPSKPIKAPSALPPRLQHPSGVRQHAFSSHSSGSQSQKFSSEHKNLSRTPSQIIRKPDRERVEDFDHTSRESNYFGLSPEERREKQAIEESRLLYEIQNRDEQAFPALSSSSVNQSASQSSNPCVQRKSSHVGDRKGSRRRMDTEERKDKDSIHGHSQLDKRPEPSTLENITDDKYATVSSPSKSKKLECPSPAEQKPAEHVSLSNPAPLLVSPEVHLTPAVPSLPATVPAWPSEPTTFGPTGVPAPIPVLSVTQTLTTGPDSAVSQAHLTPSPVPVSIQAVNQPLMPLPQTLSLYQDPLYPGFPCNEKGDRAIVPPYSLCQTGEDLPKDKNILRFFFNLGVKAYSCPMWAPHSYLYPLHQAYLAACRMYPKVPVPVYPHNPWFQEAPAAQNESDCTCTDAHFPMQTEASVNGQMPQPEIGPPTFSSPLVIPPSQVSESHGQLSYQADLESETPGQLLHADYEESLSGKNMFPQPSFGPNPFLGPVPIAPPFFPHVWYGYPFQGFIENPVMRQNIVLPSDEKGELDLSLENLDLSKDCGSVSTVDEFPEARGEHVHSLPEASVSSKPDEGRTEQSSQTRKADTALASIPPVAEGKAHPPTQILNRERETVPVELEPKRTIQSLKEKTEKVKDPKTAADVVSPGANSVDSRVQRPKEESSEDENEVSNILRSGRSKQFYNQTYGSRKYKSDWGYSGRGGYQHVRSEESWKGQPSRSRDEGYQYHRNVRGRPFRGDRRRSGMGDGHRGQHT
How it was run: as §1

[9] = target: T5, OTUD5 (UniProt Q96G74)
T5 sequence (whole entry): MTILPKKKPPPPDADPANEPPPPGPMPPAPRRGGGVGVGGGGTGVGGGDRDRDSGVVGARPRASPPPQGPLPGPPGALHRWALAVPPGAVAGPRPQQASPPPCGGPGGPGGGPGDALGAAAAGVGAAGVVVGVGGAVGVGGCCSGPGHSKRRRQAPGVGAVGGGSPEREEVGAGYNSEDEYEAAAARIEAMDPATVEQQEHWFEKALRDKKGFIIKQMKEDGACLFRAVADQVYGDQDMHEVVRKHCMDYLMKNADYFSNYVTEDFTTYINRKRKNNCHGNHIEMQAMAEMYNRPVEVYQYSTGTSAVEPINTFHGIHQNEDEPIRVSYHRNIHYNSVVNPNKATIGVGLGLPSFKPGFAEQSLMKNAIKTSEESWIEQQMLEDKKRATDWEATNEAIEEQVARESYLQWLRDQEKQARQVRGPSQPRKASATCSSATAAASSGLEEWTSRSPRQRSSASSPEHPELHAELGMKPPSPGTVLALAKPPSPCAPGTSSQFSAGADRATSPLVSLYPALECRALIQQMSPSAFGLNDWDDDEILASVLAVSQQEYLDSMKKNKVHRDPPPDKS
How it was run: as §1

Measured: log2 ratio of Biotin-Ahx-Ub-VS probe labelling

Chain of EIF3F (O00303 whole entry): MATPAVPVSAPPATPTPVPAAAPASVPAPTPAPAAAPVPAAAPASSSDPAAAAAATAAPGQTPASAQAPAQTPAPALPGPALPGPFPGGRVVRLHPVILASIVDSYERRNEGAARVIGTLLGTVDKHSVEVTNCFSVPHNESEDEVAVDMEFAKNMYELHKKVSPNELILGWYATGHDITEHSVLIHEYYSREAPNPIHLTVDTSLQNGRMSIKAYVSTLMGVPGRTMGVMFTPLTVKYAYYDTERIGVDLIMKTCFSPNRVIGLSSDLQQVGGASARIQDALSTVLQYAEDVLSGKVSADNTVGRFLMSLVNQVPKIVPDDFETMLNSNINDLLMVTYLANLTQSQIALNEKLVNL
Chain of OTUB1 (Q96FW1 whole entry): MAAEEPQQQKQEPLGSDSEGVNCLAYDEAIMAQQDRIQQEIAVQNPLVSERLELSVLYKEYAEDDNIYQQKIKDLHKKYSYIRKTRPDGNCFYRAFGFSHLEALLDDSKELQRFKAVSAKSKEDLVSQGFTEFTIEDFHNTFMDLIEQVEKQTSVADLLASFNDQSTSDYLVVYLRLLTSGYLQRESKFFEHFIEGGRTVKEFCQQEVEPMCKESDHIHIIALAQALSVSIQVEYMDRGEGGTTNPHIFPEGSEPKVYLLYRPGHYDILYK
Chain of ATXN3 (P54252 whole entry): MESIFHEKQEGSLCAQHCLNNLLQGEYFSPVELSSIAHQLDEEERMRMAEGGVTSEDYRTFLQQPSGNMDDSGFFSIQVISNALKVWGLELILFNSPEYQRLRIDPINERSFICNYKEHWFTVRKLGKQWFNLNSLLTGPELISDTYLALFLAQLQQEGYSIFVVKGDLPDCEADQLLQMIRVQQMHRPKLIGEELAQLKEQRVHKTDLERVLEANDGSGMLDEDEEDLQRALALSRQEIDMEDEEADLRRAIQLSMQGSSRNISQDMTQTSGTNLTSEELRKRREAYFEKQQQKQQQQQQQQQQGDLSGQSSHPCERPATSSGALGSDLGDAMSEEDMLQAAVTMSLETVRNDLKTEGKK
Chain of EIF3H (O15372 whole entry): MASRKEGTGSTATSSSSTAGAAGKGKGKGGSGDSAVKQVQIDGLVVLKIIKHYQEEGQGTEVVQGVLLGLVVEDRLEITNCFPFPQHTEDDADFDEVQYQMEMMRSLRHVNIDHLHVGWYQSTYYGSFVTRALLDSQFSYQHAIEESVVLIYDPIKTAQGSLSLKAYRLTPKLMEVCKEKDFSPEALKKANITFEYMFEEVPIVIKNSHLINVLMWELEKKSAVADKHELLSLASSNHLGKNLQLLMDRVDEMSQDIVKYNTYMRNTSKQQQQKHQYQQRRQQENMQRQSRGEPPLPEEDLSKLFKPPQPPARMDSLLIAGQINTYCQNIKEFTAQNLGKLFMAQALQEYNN

O=C(CCl)N1CCC(C(=O)N2CCCC2)CC1
inactive: [1] 0.141 | [2] -0.319 | [3] -0.206 | [4] -0.123 | [5] -0.0247 | [6] -0.324 | [7] -0.0283 | [8] 0.178 | [9] -0.137
